Measurements reported in PubChem BioAssay (Tox21).
Values joined by “and” are separate entries in the source; they are usually repeats but may differ in a detail not shown here. Equal entries are not always repeated. Inconclusive results are not listed. Active and inactive are the calls of the source. Calls come from the whole dose curve; as a rule, active = well fitted cell-killing curve with a large enough effect in the repeat runs; inconclusive = weak or mixed curves, or effect the other way; inactive = flat fitted curve, though single readings scatter.

Experiment: qHTS RealTime-Glo MT Cell Viability Assay in HEK293 cells - 16 hour (AID 1224872); note: nearly all actives have a fitted effect of over 50% in size; for activity change, negative = cytotoxicity: top concentration of the series differs between compounds
Conditions: RealTime-Glo luminescence; series mostly up to 76.8 µM; activity change, negative = cytotoxicity: at the top concentration
Text: National Center for Advancing Translational Sciences [NCATS]
NIH Chemical Genomics Center [NCGC]
U.S. Environmental Protection Agency [EPA]
National Institutes of Environmental Health Sciences [NIEHS]
National Toxicology Program [NTP]
U.S. Food and Drug Administration [FDA]
Measure of cell viability is critical in the cell-base assay. Analysis of cell viability is necessary for the characterization of cell responses to cytotoxic drugs and environmental stress. A RealTime-Glo MT Cell Viability Assay to monitor cell viability in real time of continues cell culture during 40 hours of compound treatment was used to screen Tox21 10K library compounds in Hek293 cells. The RealTime-Glo MT Cell Viability Assay is a nonlytic, homogeneous, bioluminescent method to measure cell viability in real time using a simple, plate-based method. The assay involves adding NanoLuc luciferase and a cell-permeant prosubstrate to cells in culture. Viable cells reduce the proprietary prosubstrate to generate a substrate for NanoLuc luciferase. This substrate diffuses from cells into the surrounding culture medium, where it is rapidly used by the NanoLuc Enzyme to produce a luminescent signal. The signal correlates with the number of viable cells, making the assay well suited for cytotoxicity studies.
Tox21 Assay Protocol Summary:
The mixture of Hek293 cell suspension and reagents were dispensed at 600cells/6 ul/well in 1536-well tissue culture treated black solid bottom plates using a Multidrop dispenser. After the assay plates were incubated at a 37 C/5% CO2 incubator for 5 hours, 23 nL of compounds dissolved in DMSO, positive and negative controls was transferred to the assay plate by a pintool work station. The plates were incubated at 37 C for 40 hours. The luminescence intensity were measured at 0h, 8h, 16h, 24h, 32h and 40h time points using ViewLux plate reader during compound treatment.
% is set by controls: 0 for no effect and ±100 for the full control effect; potency is the fitted concentration of half-maximal effect.

Structure (SMILES)	activity change, negative = cytotoxicity	Potency
Clc1nc2ccccc2s1	-5.6% (inactive)	–
CC1CCCNC1 (stereo not given)	-10.1% (inactive)	–
O=C(O)Cc1ccc(OCCNC[C@H](O)c2ccccc2)cc1	6.12% [at 35.3 µM] (inactive)	–
C=CC(=O)OCCOCC(CC)(COCCOC(=O)C=C)COCCOC(=O)C=C	–	18.1 µM (active)
CCNc1nc(NC(C)CC)nc(OC)n1 (stereo not given)	-23.2% (inactive)	–
CS(C)(=O)=O	-4.71% (inactive)	–
CN1CN(C)CN(C)C1	-11.1% (inactive)	–
OCCC(O)CO (stereo not given)	13.7% (inactive)	–
C/C=C/CO	8.15% (inactive)	–
CC(=O)Oc1ccc(C2(c3ccc(OC(C)=O)cc3)Oc3ccccc3NC2=O)cc1	-11.2% [at 35.3 µM] (inactive)	–
CC(C)(C)CC(C)(C)c1ccccc1O	–	39.1 µM (active)
O=C(O)CCn1c2c(c3ccccc31)C[C@H](NS(=O)(=O)c1ccc(F)cc1)CC2	16.5% [at 35.3 µM] (inactive)	–
CCN(CC)c1ccc(N)cc1	–	22.5 µM (active)
CC(C)c1ccc(O)c(C(C)C)c1	-22.9% (inactive)	–
Clc1cc(Cl)c(-c2c(Cl)c(Cl)cc(Cl)c2Cl)cc1Cl	27.8% [at 35.3 µM] (inactive)	–
Cc1cc(Nc2ccc(O)cc2)ccc1N	–	24.4 µM (active)
CC(C(O)c1ccccc1)N(C)CCOC(c1ccccc1)c1ccccc1 (stereo not given)	–	21.3 µM (active)
CCc1ccc(O)c(C(C)(C)C)c1	-18.9% (inactive)	–
Cc1c(-c2ccc(O)cc2)n(Cc2ccc(OCCN3CCCCCC3)cc2)c2ccc(O)cc12	–	2.68 µM (active)
CSc1ccc2c(c1)N(CCC1CCCCN1C)c1ccccc1S2 (stereo not given)	–	17.3 µM (active)

Structure (SMILES)	activity change, negative = cytotoxicity	Potency
C/C=C/C=N/NC(=O)c1ccncc1	26.4% [at 35.3 µM] (inactive)	–
CCOC(=O)CC(C)O (stereo not given)	9.49% (inactive)	–
CNCC[C@H](Oc1cccc2ccccc12)c1cccs1	–	23.9 µM (active)
CCCCCCCC(C)=O	0.0006% (inactive)	–
CCCC(=O)OCC(COC(=O)CCC)OC(=O)CCC	10.5% (inactive)	–
Cc1c(C(=O)O)cccc1[N+](=O)[O-]	-6.25% (inactive)	–
CN(C)CCN1CCOCC1	3.21% (inactive)	–
CO[C@H]1C=CO[C@@]2(C)Oc3c(C)c(O)c4c(O)c(cc(O)c4c3C2=O)NC(=O)/C(C)=C\C=C/[C@H](C)[C@H](O)[C@@H](C)[C@@H](O)[C@@H](C)[C@H](OC(C)=O)[C@@H]1C	-20.7% (inactive)	–
COc1ccccc1C=O	7.57% (inactive)	–
CCCCCCCOC(=O)c1ccc(O)cc1	–	24.6 µM (active) and 21.9 µM (active)
CNC(=S)NN	-1.45% (inactive)	–
Cc1occc1SSc1ccoc1C	-27.5% (inactive)	–
CCOC(/C=C(\C)CCC=C(C)C)OCC	3.44% (inactive)	–
O=c1cccc[nH]1	9.2% (inactive)	–
O=C1C=CC(=O)N1c1ccccc1	–	15.5 µM (active)
CCCCCCOc1ccc(O)cc1	–	0.0617 µM (active)
S=P(N1CC1)(N1CC1)N1CC1	3.77% (inactive)	–
CC(=O)OC1CCCCC1	-7.38% (inactive)	–
CCC(C)C(=O)OC (stereo not given)	0.446% (inactive)	–
N#CSCSc1nc2ccccc2s1	–	15.5 µM (active)
